The source of these data is PubChem BioAssay (NCI).

Several values for one entry are separate records, joined by “and”; a condition that tells them apart may be missing. Identical values can stand only once. About 83,000 compounds went through this panel and 20% of them were active in at least one assay; those are over-represented in the sample as a whole.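 Each cell line was grown in a 96-well plate and treated with one concentration of compound for 48 hours. Values below 10 were considered active.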 Activity calls are given as the source filed them.

The test system of this test is HL-60(TB) leukemia. The experiment in a line: NCI-60 one-dose screen, 48 h (100 = growth as untreated, 0 = no growth, -100 = all killed). Conditions: 10 µM unless noted.
For the molecule `Cn1cnc2c(F)c(Nc3ccc(Br)cc3F)c(C(=O)NOCCO)cc21`, the growth is 16.6% (inactive).

In the case of `CC1=C(Nc2ccc(N3CCN(C)CC3)cc2)C(=O)c2cncnc2C1=O`, the growth was -26.6% (active).

As for `CCCCCCCCCCCCCCCC[N+](C)(C)CCN(Cc1ccc(OC)cc1)c1ncccn1`, the growth is -52.7% (active) and -2.88% (active).

On to `O=Nc1c(O)c(Cl)cc2ccccc12`, for which the growth was 42.7% (inactive).

With `Cc1ccc(Cl)cc1NC(=O)N(C)CCO`, the growth was 92% (inactive).

With `Cc1ccc(NC(=O)Nc2ccc(-c3cccnc3)cc2N2CCC(CO)CC2)cc1`, the growth is 13.9% (inactive).

Take `O=C(Nc1cccc(-c2cccc(F)c2)c1)C1CCN(Cc2cccc3cccnc23)CC1`: the growth is 28% (inactive).

On to `Cc1ccc2nc3ccccc3c(NCc3ccccc3)c2c1`, for which the growth was 40.6% (inactive).

Regarding `CCCCCCCCCCCCCCCCNC(=S)N/N=C/c1ccc(O)cc1O`, the growth is 49.9% (inactive).

On to `COc1cc(C2CC(c3ccc(Cl)cc3)=NN2c2ccc(Cl)cc2)cc(OC)c1OC` (centres undefined), for which the growth is 97.9% (inactive).

For the molecule `O=S(=O)(Nc1ccc(Cl)cc1Cl)c1ccc(-c2cnc(C3CC3)o2)cc1`, the growth is -0.119% (active).

As for `Cc1cc2c(F)c(Oc3ncnn4cc(OC[C@@H](C)OC(=O)[C@H](C)N)c(C)c34)ccc2[nH]1`, the growth was 12.6% (inactive).

On to `Fc1ccc2[nH]cc(-c3nonc3-c3c[nH]c4ccc(Br)cc34)c2c1`, for which the growth is 34.5% (inactive).

In the case of `COc1cc2c(cc1OC)C1(C)N(CC2)C(=O)OC1(C)C` (centres undefined), the growth was -79.2% (active).

Turning to `CCCCCCCCn1ccc2cc(NC(=O)Cn3cc(CN4CCCC4)nn3)ccc21`, the growth was 13.8% (inactive).

Turning to `Nc1ccc(S(=O)(=O)c2ccc(N)cc2)cc1`, the growth was 67.4% (inactive).

In the case of `NCCOc1ncccc1/C=C1\c2ccccc2-c2ccc([N+](=O)[O-])cc21`, the growth is -41.7% (active).

Regarding `CCN1C(=O)N[C@H]2[C@@H]3NC(=O)c4ccc(Cl)n4[C@@H]3C[C@]21O`, the growth was -20.6% (active).

Turning to `COC(=O)c1ccc2c(c1)C(=O)c1c-2n(CCCN)c(=O)c2cc([N+](=O)[O-])ccc12`, the growth was -85.9% (active).

For `O=[N+]([O-])C1C(c2ccccc2)C12c1ccccc1-c1ccccc12` (centres undefined), the growth is -30.6% (active).

As to `O=C(Nc1ccc(Br)cc1F)c1cc(Cl)ccc1O`, the growth was -42.4% (active).

Regarding `COc1ccc2nc3ccc(OC)cc3c(SCCCN)c2c1`, the growth is 50.2% (inactive).

For the molecule `N#C/C(=C\c1ccc(-c2ccc(Cl)cc2)o1)C(=O)Nc1ncc(Cc2ccc(Cl)cc2)s1`, the growth was 80.1% (inactive).

Regarding `CC[N+](CC)(CC(=O)Nc1c(C)cccc1C)Cc1ccccc1`, the growth was 79.6% (inactive) and 94.7% (inactive).

In the case of `C/C(=C\CCc1ccoc1)CC/C=C(\C)CCCC1COC(=O)C1` (centres undefined), the growth is 95.8% (inactive).

In the case of `N#Cc1c(C(F)(F)F)cc(Nc2ccc3nc(NCCN4CCCC4)oc3c2)n2c1nc1ccccc12`, the growth was 86.6% (inactive).

Take `COC(=O)c1c2c(c(C)[n+]([O-])c1C)C(=O)C(NCc1ccc(Cl)cc1)=CC2=O`: the growth was 80.3% (inactive).

Turning to `C=C1C(=O)O[C@H]2[C@H]1CC/C(COC(=O)NCc1cc3ccccc3[nH]1)=C\CC[C@@]1(C)O[C@@H]21`, the growth was -51.4% (active).

Turning to `Nc1c(C(=O)Nc2ccccn2)sc2nc3c(cc12)CCCCCC3`, the growth was -22.2% (active).

Take `OCc1cccc(-c2ccc3ncc(-c4nc(NC5CC5)ncc4F)n3c2)c1`: the growth is -62% (active).

As for `CCN(CC)c1ccc2[nH]c3c(C(N)=O)cc(=O)c(=O)c=3oc2c1`, the growth was -25.1% (active).

For `O=C1C(=O)c2ccccc2C(O)=C1CCCc1ccc(C2CCCCCC2)cc1`, the growth was 45.6% (inactive).

Turning to `CCCCCC(/C=N\NC(=S)N/N=C/C(=C/c1ccccc1)CCCCC)=C\c1ccccc1`, the growth was 68.8% (inactive).

Regarding `OCC1OC(n2cnc3c(=S)nc[nH]c32)C(O)C1O` (centres undefined), the growth is 120% (inactive) and 50.9% (inactive).

Take `O=C(CCN1CCCC1)Nc1ccc2c(Nc3ccccc3)c3ccccc3nc2c1`: the growth was -46% (active).

For the molecule `O=C1C(Cl)=C(Nc2ccccn2)C(=O)c2ccccc21`, the growth was 72.9% (inactive).

Regarding `O=C(O)C(O)c1ccccc1` (centres undefined), the growth is 97.3% (inactive).

Regarding `COc1ccc(C2=Nc3c/c(=C\c4c(O)[nH]c5ccc(Cl)cc45)ccc3=N2)cc1`, the growth is 6.79% (active).

Regarding `N#CC(C#N)=C1NC(c2ccccc2)=C(c2ccccc2)C(c2ccccc2Cl)=C1C#N`, the growth was 79.2% (inactive).
